From PubChem BioAssay (EPA / NIEHS) come the findings set out here.

Values joined by “and” are separate entries in the source; they are usually repeats but may differ in a detail not shown here. Identical values can stand only once. Inconclusive results are not listed. Some compounds were tested as several samples or in several runs, with calls that do not always agree. Active and inactive are the calls of the source. The calls were made as follows: active = hit-call score of the fitted dose curve at least 0.9, where 1 is the maximum; inconclusive = response in the unintended direction; inactive = score below 0.9.

Test [1] concerns the target Estrogen receptor (Homo sapiens) + Estrogen receptor beta (Homo sapiens) (UniProt P03372+Q92731). As to the kind of experiment: OT_ER_ERaERb_1440: Odyssey Thera (OT) 24-hour HEK293T Protein-Complementation Assay for Estrogen Receptor-alpha/-beta Homodimer (AID 2283356).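 Also: heteromer of ER alpha and ER beta binding domains; hits raise reporter fluorescence and both agonists and antagonists give an increase.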 In short, it runs like this: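 Fragment complementation between ER alpha (310-547) and ER beta (263-489) ligand-binding domains in HEK293T cells; signal read 24 h post-dosing by laser scanning cytometer. Gain of fluorescence relative to DMSO fitted.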

For test [2], the target named is Estrogen receptor beta (Homo sapiens) (UniProt Q92731). Briefly: OT_ER_ERbERb_0480: Odyssey Thera (OT) 8-hour HEK293T Protein-Complementation Assay for Estrogen Receptor-beta/-beta Homodimer (AID 2283357).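 Also: active means signal gain over DMSO baseline.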 In short, it runs like this: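 Fluorescence gain from complemented reporter fragments on ER-beta LBD homodimer in HEK293T was quantified against DMSO controls after 8 h treatment, fixation in 4% formaldehyde and Draq5 staining.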

Test [3] addresses Glucocorticoid receptor (Homo sapiens) (UniProt P04150). As to the kind of experiment: NVS_NR_hGR: NovaScreen (NVS) Nuclear Receptor Binding Assay for human Glucocorticoid Receptor (GR) (AID 2283363).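 As to AC50: activity is loss of specific radioligand binding signal relative to DMSO.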 In short, it runs like this:
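Single-readout cell-free binding: radioligand plus extracted receptor, 16-hour dosing, filter radiodetection; 25 uM duplicate primary, concentration series secondary.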

Test [4] concerns the target Nuclear receptor subfamily 1 group I member 2 (Homo sapiens) (UniProt O75469). As to the kind of experiment: NVS_NR_hPXR: NovaScreen (NVS) Nuclear Receptor Binding Assay for human Pregnane X Receptor (PXR) (AID 2283365).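 Also: a drop in FRET signal versus DMSO baseline means the compound binds.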 In outline:
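Human PXR binding measured by TR-FRET in a cell-free format, 2 h exposure. Single-concentration duplicates at 25 uM preceded concentration-response retests of actives; endpoint fitted positively relative to DMSO, loss of signal indicating binding.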

Test [5] has as its target rat Androgen Receptor (AR), Ar (gene 24208) (UniProt P15207). Briefly: NVS_NR_rAR: NovaScreen (NVS) Nuclear Receptor Binding Assay for rat Androgen Receptor (AR) (AID 2283366). In short, it runs like this:
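Actives from a duplicate single-concentration (25 uM) primary run went on to concentration series. Displacement of radioligand was counted by filtration and scintillation, 18 h post-dose, using prostate extracts from testosterone-pretreated rats, with DMSO as baseline.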

Test [6] deals with human Peroxisome Proliferator-activated Receptor alpha (PPARa), PPARA (gene 5465) (UniProt Q07869). Briefly: NVS_NR_hPPARa: NovaScreen (NVS) Nuclear Receptor Binding Assay for human Peroxisome Proliferator-activated Receptor alpha (PPARa) (AID 2283359).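 Also: activity means loss of TR-FRET signal versus DMSO baseline.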 In short, it runs like this:
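One-hour incubation, cell-free extracted protein, TR-FRET binding readout; signal loss vs DMSO scored. Screen: 25 uM duplicates, confirmatory dose series for actives.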

In test [7] the target is human Thyroid Receptor Alpha (TRa), THRA (gene 7067) (UniProt P10827). Briefly: NVS_NR_hTRa_Antagonist: NovaScreen (NVS) Nuclear Receptor Binding Assay for human Thyroid Receptor Alpha Antagonism (TRa) (AID 2283362).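 Also: activity is loss of signal relative to DMSO baseline.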 In outline:
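Actives from a duplicate 25 uM single-point screen were retested in concentration series. The cell-free antagonist-format binding assay was read by AlphaLISA chemiluminescence at 1 h, scored as signal loss relative to DMSO.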

A further test has as its target PGR (gene 5241) (UniProt P06401). As to the kind of experiment: NVS_NR_hPR: NovaScreen (NVS) Nuclear Receptor Binding Assay for human Progestron Receptor (PR) (AID 2283360).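 Also: active means loss of bound radioligand signal versus DMSO baseline.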 In short, it runs like this:
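T47D-derived receptor preparation, cell-free, with tritiated or iodinated radioligand displacement measured by scintillation 18 h post-dosing. Single 25 uM duplicate screen, then concentration series; signal loss relative to DMSO.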

The target of test [8] is Retinoic acid receptor alpha (Homo sapiens) (UniProt P10276). Briefly: NVS_NR_hRARa_Agonist: NovaScreen (NVS) Nuclear Receptor Binding Assay for human Retinoic Acid Alpha Receptor Agonism (RAR) (AID 2283361). In short, it runs like this:
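Compounds screened at 25 uM, duplicate, then in concentration series if active. Detection: TR-FRET gain of signal versus DMSO after 2 h with cell-free extracted RARα.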

Test [9] has the same target. As to the kind of experiment: NVS_NR_hRAR_Antagonist: NovaScreen (NVS) Nuclear Receptor Binding Assay for human Retinoic Acid Alpha Receptor Antagonism (RAR) (AID 2283358). In short, it runs like this: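 Chemicals were first tested in duplicate at 25 uM, then actives in concentration series, in a cell-free TR-FRET antagonist binding format. Measurements were taken 2 hours after dosing and loss of signal was evaluated against DMSO controls.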

rat Androgen Receptor (AR), Ar (gene 24208), sequence (P15207 whole entry, looked up): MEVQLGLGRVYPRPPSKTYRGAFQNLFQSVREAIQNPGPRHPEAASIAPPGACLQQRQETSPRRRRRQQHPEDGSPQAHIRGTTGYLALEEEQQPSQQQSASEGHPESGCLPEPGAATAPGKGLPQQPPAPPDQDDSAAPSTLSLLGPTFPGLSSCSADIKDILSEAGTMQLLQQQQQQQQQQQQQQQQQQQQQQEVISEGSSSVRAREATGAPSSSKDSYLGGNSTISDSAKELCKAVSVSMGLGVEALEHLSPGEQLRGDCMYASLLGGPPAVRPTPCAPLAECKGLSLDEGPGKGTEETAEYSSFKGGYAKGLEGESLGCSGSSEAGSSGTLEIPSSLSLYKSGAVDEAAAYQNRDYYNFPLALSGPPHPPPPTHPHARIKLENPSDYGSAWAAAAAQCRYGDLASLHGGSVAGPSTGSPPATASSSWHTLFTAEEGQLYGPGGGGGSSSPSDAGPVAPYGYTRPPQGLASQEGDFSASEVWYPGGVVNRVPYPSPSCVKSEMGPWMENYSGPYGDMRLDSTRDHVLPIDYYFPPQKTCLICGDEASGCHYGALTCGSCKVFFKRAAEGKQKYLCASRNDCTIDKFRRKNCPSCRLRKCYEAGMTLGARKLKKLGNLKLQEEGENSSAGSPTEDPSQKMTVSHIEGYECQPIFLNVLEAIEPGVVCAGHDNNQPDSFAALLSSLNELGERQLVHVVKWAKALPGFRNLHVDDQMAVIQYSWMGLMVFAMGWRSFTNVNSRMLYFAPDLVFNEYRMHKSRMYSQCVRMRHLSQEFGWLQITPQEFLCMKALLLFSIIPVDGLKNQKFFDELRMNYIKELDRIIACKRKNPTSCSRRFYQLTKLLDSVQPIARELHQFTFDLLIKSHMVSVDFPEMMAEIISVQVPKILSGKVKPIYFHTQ
Glucocorticoid receptor (Homo sapiens), sequence (P04150 whole entry, looked up): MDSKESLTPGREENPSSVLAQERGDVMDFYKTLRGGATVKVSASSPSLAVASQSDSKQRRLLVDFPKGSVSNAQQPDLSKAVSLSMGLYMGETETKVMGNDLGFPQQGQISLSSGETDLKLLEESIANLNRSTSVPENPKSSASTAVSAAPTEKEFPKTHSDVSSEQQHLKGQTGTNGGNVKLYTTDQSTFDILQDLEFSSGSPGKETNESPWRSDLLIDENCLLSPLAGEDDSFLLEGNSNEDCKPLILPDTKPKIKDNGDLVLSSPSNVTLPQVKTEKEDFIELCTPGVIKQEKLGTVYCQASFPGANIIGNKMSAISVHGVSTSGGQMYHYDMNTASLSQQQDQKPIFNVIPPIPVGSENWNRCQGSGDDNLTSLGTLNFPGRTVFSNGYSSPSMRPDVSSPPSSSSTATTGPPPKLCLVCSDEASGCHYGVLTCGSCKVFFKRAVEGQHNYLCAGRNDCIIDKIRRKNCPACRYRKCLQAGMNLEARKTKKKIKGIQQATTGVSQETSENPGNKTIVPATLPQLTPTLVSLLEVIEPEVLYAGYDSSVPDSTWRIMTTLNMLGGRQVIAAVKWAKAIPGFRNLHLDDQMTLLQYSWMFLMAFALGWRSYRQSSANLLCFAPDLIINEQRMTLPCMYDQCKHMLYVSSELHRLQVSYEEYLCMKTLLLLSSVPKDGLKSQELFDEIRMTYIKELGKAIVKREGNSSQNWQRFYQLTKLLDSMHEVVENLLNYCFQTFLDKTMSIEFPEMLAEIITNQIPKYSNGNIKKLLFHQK
Estrogen receptor (Homo sapiens) + Estrogen receptor beta (Homo sapiens), sequence (P03372 whole entry, looked up, the tested form may be a part): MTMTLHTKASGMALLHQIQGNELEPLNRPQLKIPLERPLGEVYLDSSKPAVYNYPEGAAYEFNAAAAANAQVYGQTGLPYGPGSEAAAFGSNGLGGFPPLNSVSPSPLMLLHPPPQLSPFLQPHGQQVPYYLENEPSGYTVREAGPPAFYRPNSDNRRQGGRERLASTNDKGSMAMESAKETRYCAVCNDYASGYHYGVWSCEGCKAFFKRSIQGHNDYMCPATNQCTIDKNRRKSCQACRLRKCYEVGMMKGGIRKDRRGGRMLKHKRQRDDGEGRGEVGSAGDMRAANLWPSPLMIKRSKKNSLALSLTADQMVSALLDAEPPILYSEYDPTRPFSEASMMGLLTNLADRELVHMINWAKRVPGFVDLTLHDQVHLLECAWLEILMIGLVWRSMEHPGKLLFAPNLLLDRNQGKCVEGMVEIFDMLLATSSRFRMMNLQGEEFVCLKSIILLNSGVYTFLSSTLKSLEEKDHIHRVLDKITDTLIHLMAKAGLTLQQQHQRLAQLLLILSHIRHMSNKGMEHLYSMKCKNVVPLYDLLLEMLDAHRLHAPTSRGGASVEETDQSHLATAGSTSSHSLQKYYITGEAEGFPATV
Estrogen receptor (Homo sapiens) + Estrogen receptor beta (Homo sapiens), sequence (Q92731 whole entry, looked up, the tested form may be a part): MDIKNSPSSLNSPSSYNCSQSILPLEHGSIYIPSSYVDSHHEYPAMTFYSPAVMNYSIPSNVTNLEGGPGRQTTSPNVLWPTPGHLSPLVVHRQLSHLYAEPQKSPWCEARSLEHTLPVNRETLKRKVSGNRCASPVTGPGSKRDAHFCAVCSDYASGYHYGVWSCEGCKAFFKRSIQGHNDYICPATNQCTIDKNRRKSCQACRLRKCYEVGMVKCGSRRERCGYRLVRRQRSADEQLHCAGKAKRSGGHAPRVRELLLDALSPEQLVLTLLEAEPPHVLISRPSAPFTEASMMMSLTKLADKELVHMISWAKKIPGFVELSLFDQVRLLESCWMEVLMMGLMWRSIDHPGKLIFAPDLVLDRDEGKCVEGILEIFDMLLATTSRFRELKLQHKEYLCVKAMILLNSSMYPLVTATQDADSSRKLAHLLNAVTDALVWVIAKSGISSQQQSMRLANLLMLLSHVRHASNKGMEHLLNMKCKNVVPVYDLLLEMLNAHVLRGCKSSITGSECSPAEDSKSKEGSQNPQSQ
PGR (gene 5241), sequence (P06401 whole entry, looked up): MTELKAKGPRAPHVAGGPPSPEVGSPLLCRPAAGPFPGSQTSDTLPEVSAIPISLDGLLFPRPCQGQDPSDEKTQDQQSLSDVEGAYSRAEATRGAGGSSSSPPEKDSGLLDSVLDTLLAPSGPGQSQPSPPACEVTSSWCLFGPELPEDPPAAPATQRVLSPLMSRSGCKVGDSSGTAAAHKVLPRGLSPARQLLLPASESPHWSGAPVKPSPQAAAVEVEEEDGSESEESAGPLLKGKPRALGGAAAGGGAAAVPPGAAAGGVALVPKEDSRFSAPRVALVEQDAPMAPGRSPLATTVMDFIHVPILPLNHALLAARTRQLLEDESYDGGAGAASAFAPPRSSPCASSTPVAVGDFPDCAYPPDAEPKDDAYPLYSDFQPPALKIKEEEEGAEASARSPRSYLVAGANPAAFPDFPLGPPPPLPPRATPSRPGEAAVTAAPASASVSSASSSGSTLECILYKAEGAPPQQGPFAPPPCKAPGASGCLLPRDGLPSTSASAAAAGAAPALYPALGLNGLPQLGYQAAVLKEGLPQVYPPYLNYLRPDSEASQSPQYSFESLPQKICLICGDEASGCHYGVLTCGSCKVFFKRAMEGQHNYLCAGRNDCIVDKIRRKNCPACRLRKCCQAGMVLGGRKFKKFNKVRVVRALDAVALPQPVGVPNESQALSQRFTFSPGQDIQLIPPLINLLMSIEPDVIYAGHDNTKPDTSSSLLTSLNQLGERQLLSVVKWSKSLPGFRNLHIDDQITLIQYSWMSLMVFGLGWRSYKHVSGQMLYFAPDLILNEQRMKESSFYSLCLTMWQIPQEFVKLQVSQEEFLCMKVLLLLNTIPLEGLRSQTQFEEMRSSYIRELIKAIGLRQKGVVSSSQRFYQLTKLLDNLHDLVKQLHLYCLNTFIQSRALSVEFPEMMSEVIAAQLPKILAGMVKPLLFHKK
human Peroxisome Proliferator-activated Receptor alpha (PPARa), PPARA (gene 5465), sequence (Q07869 whole entry, looked up): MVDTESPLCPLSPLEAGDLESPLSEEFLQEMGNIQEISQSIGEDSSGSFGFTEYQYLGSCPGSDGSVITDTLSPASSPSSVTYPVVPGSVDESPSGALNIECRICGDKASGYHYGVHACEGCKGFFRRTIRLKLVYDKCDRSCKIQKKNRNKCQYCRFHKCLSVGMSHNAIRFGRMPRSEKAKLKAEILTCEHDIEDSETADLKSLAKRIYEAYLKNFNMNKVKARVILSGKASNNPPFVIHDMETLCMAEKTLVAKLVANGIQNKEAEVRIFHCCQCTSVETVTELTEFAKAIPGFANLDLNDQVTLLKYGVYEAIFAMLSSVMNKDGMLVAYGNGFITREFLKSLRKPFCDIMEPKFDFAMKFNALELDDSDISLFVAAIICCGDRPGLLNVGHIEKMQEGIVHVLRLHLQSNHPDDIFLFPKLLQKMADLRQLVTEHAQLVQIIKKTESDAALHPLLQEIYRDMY
Nuclear receptor subfamily 1 group I member 2 (Homo sapiens), sequence (O75469 whole entry, looked up): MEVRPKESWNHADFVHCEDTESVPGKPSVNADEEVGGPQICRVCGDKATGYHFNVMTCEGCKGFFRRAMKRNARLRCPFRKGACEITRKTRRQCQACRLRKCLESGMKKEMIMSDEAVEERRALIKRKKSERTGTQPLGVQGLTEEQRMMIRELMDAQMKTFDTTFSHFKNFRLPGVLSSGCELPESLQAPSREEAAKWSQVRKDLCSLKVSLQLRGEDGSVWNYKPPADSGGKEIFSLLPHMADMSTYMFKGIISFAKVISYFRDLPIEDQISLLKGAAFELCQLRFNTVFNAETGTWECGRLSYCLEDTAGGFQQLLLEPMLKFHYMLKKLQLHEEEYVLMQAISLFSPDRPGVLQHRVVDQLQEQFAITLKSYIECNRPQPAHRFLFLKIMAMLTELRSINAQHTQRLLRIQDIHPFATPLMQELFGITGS
Estrogen receptor beta (Homo sapiens), sequence (Q92731 whole entry, looked up, the tested form may be a part): as the sequence (Q92731 whole entry, looked up, the tested form may be a part) above

One may read the AC50 as the concentration at which the activity in the assay is half-maximal. Regarding `CC(C)C1CCC(Cc2ccc(Cl)cc2)C1(O)Cn1cncn1` (configuration not stated), the AC50 in [1] is 11.7 µM (active); in [3] it was 5.7 µM (active); in [4], 15.5 µM (active). Further, the compound was called inactive in [2].

As for `COc1ccc(C=O)cc1OC`, the result in [1] and in test [2] was inactive.

Regarding `Cn1sc(Cl)cc1=O`, the result in test [1], in test [2] and in [3] was inactive.

In the case of `CCN1CCC2(CC1)COc1cc3c(cc12)N(C(=O)c1ccc(-c2ccc(-c4nnc(C)o4)cc2C)cc1)CC3`, the outcome in test [1], in test [2] and in test [5] was inactive.

Turning to `CCC(=O)C(CC(C)N(C)C)(c1ccccc1)c1ccccc1` (configuration not stated), the outcome in test [1] and in [2] was inactive.

Turning to `Cc1ccc(N)cc1Cl`, in test [1], the AC50 is 15.3 µM (active). Moreover, in test [2], the call was inactive.

As for `C=CC(=O)OCCCCCC(C)C`, the result in test [1] and in test [2] was inactive.

For the compound `COP(=S)(OC)Oc1ccc(Sc2ccc(OP(=S)(OC)OC)cc2)cc1`, the AC50 in test [1] is 48.4 µM (active); in [6], 12.7 µM (active); in [5] it was 16.1 µM (active). In addition, the compound was called inactive in test [2] and in test [5].

As for `CCOC(=O)Nc1cccc(OC(=O)Nc2ccccc2)c1`, the result in test [1] and in [2] was inactive.

Take `C[C@H]1CCCC(=O)CCC/C=C/c2cc(O)cc(O)c2C(=O)O1`: the AC50 was 0.24 µM (active) in [1], 0.0845 µM (active) in test [2] and 0.969 µM (active) in [4].

Consider `CCC(C)(C)c1ccc(O)c(C(C)(C)CC)c1`, for which the outcome in test [1] and in [2] was inactive.

As to `O=S(=O)(c1ccc(Cl)cc1)c1ccc(Cl)cc1`, the outcome in [1] and in test [2] was inactive.

For `c1cc[c]([Hg][c]2ccccc2)cc1`, the result in [1] was inactive.

For the compound `OCc1ccco1`, the outcome in test [1], in [2] and in test [4] was inactive.

As for `CC(C)c1cccc(C(C)C)c1O`, the outcome in test [1] and in [2] was inactive.

For `CC1(C)Cc2cccc(O)c2O1`, the outcome in [1], in test [2] and in [4] was inactive.

With `CC(=O)[O][Hg][c]1ccccc1`, the outcome in [1] and in [2] was inactive. The concentration at half-maximal activity (AC50) in [4] was 5.37 µM (active).

As for `COC(=O)c1sccc1S(=O)(=O)NC(=O)Nc1nc(C)nc(OC)n1`, the outcome in test [1] and in test [2] was inactive.

As to `CC(C)(c1ccccc1)c1ccc(O)c(C(C)(C)c2ccccc2)c1`, the concentration at half-maximal activity (AC50) was 12 µM (active) in [1] and 2.61 µM (active) in [2]. In addition, the compound was classed as inactive in test [6], in test [7] and in [4].

With `COP(=O)(OC)O/C(=C\Cl)c1cc(Cl)c(Cl)cc1Cl`, in [6], the outcome was inactive. Further, the half-maximal activity concentration (AC50) in [4] was 25 µM (active).

Consider `C[C@]12CCC(=O)C[C@@H]1CC[C@@H]1[C@@H]2CC[C@]2(C)[C@@H](O)CC[C@@H]12`, for which the AC50 in [2] was 6.23 µM (active) and 10.7 µM (active) and 5.44 µM (active); with PGR (gene 5241), 0.366 µM (active). In addition, the result in test [2] and in test [4] was inactive.

Regarding `ClC1(Cl)C2(Cl)C3(Cl)C4(Cl)C(Cl)(Cl)C5(Cl)C3(Cl)C1(Cl)C5(Cl)C24Cl` (configuration not stated), the call in [8] was inactive.

For `CC(C)(C)CC(C)(C)c1ccc(O)cc1`, the concentration at half-maximal activity (AC50) in test [2] is 817 nM (active) and 676 nM (active) and 702 nM (active); in the test with PGR (gene 5241), 10.8 µM (active); in [3] it was 4.67 µM (active) and 15.9 µM (active) and 7.33 µM (active). For the same compound, the result in [5] was inactive.

`C[C@]12CC[C@H](O)CC1=CC[C@@H]1[C@@H]2CC[C@]2(C)C(=O)CC[C@@H]12`: the AC50 in [2] was 3.91 µM (active). Moreover, the compound was called inactive in test [4].

As for `CCCCCCCCc1ccc(O)cc1`, the AC50 in test [2] was 12.2 µM (active). Besides, the compound was called inactive in test [6].

Regarding `Cc1ccccc1N`, in test [4], the outcome was inactive.

As to `O=C(Nc1ccc2[nH]ccc2c1)c1cc2cc(F)ccc2n1Cc1cccc(F)c1`, the compound was classed as inactive in test [4].

With `O=C(O)C(F)(F)C(F)(F)C(F)(F)C(F)(F)C(F)(F)C(F)(F)C(F)(F)C(F)(F)C(F)(F)C(F)(F)F`, the compound was classed as inactive in test [2].

In the case of `Oc1ccc(-c2ccccc2)cc1`, the AC50 in test [2] was 12.7 µM (active); with PGR (gene 5241), 43.2 µM (active). Besides, the compound was classed as inactive in test [6].

Regarding `[O-][Cl+2]([O-])O`, the result in test [1] and in test [4] was inactive.

With `Oc1cccc2cccnc12`, the compound was classed as inactive in test [2] and in [4]. In addition, the AC50 in [7] is 5.52 µM (active).

`O=C(O)C(F)(F)C(F)(F)C(F)(F)C(F)(F)C(F)(F)C(F)(F)F`: the call in test [2] and in [6] was inactive.

Take `N#CCCO`: the compound was called inactive in [5].

Take `COC[C@H](C)N(C(=O)CCl)c1c(C)csc1C`: the half-maximal activity concentration (AC50) with PGR (gene 5241) is 8.39 µM (active).

As to `O=[N+]([O-])c1ccc(O)c([N+](=O)[O-])c1`, the result in [1] and in test [5] was inactive.

Take `CC12CC1(C)C(=O)N(c1cc(Cl)cc(Cl)c1)C2=O` (configuration not stated): the result in [2], in test [4] and in test [5] was inactive.

With `C=CC(=O)N(C)C`, the compound was called inactive with PGR (gene 5241).

`C1CCC(NC2CCCCC2)CC1`: the compound was called inactive in test [4].

For the compound `Nc1cccc2ccccc12`, the result with PGR (gene 5241) was inactive.

As to `CCN(CC)C(=O)Cl`, the call in test [5] was inactive.

`CCC[CH2][Sn]([CH2]CCC)([CH2]CCC)[O]C(=O)c1ccccc1`: the concentration at half-maximal activity (AC50) in [4] was 14.6 µM (active).

For `C=CCc1ccc(OC)cc1`, the result in [2] and in test [6] was inactive.

On to `O=c1[nH]c(=O)[nH]c(=O)[nH]1`, for which the compound was called inactive in test [2].

Regarding `CC(C)(c1ccc(OCC2CO2)cc1)c1ccc(OCC2CO2)cc1` (configuration not stated), the outcome in [2], in test [9] and in [3] was inactive.
